Where a chain is given by its changes, count along the chain named.
B1: TAAC (dsDNA)
DNA 1: GCTATCTAGTGCTCAGTACGCACTGTAACAGGAAACTTCTGGCAGGACCAGGTCATGAGATCGGAAGAGCACACGTCTGAACTCCAGTCA
DNA 2: TGACTGGAGTTCAGACGTGTGCTCTTCCGATCTCATGACCTGGTCCTGCCAGAAGTTTCCTGTTACAGTGCGTACTGAGCACTAGATAGC
RNA: AAUUUCUACUCUUGUAGAUAGGAAACUUCUGGCAGGACC
B2: TACC (dsDNA)
DNA 1: B1 DNA 1 with A28C
DNA 2: B1 DNA 2 with T63G
RNA: B1 RNA
B3: TGCG (dsDNA)
DNA 1: B1 DNA 1 with A27G, A28C, C29G
DNA 2: B1 DNA 2 with G62C, T63G, T64C
RNA: B1 RNA
B4: TAAG (dsDNA)
DNA 1: B1 DNA 1 with C29G
DNA 2: B1 DNA 2 with G62C
RNA: B1 RNA
B5: TAAT (dsDNA)
DNA 1: B1 DNA 1 with C29T
DNA 2: B1 DNA 2 with G62A
RNA: B1 RNA
B6: TCAG (dsDNA)
DNA 1: B1 DNA 1 with A27C, C29G
DNA 2: B1 DNA 2 with G62C, T64G
RNA: B1 RNA
B7: TAGT (dsDNA)
DNA 1: B1 DNA 1 with A28G, C29T
DNA 2: B1 DNA 2 with G62A, T63C
RNA: B1 RNA
B8: TAGG (dsDNA)
DNA 1: B1 DNA 1 with A28G, C29G
DNA 2: B1 DNA 2 with G62C, T63C
RNA: B1 RNA
B9: TCAT (dsDNA)
DNA 1: B1 DNA 1 with A27C, C29T
DNA 2: B1 DNA 2 with G62A, T64G
RNA: B1 RNA
B10: TACA (dsDNA)
DNA 1: B1 DNA 1 with A28C, C29A
DNA 2: B1 DNA 2 with G62T, T63G
RNA: B1 RNA
B11: TGAG (dsDNA)
DNA 1: B1 DNA 1 with A27G, C29G
DNA 2: B1 DNA 2 with G62C, T64C
RNA: B1 RNA
B12: TGCT (dsDNA)
DNA 1: B1 DNA 1 with A27G, A28C, C29T
DNA 2: B1 DNA 2 with G62A, T63G, T64C
RNA: B1 RNA
B13: TGAC (dsDNA)
DNA 1: B1 DNA 1 with A27G
DNA 2: B1 DNA 2 with T64C
RNA: B1 RNA
B14: TGGC (dsDNA)
DNA 1: B1 DNA 1 with A27G, A28G
DNA 2: B1 DNA 2 with T63C, T64C
RNA: B1 RNA
B15: TAGC (dsDNA)
DNA 1: B1 DNA 1 with A28G
DNA 2: B1 DNA 2 with T63C
RNA: B1 RNA
B16: TGAT (dsDNA)
DNA 1: B1 DNA 1 with A27G, C29T
DNA 2: B1 DNA 2 with G62A, T64C
RNA: B1 RNA
B17: TACG (dsDNA)
DNA 1: B1 DNA 1 with A28C, C29G
DNA 2: B1 DNA 2 with G62C, T63G
RNA: B1 RNA

target: dAsCas12a S542R (Acidaminococcus sp., UniProt U2UMQ6 1-1307, S542R;D908A;E993A;D1235A); assay: Spec-seq (native PAGE EMSA with sequencing of bound and unbound); 25 mM Tris-HCl pH 7.4, 150 mM KCl, 5 mM MgCl2, 10% glycerol, 1 mM DTT, 40 ng/uL salmon sperm DNA; 400 nM Cas12a, 480 nM crRNA, 50 nM library, 37 C 1 h; native PAGE at room temperature; high values mean tight binding; details: protein: recombinant
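Further: relative affinity from the bound to unbound sequence frequency ratio in Spec-seq.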

Going from B1 to B2, the binding signal rises from -8.34 lnKA to -7.06 lnKA.

Going from B3 to B4, the binding signal falls from -8.2 lnKA to -8.68 lnKA.

Going from B5 to B6, the binding signal rises from -8.37 lnKA to -7.87 lnKA.

First: B7
Second: B8
The binding signal of the first is higher: -8.48 lnKA for the first, -8.66 lnKA for the second.

Compared with B9, B10 is higher in binding signal: -8.4 lnKA for the first, -7.41 lnKA for the second.

Compared with B11, B12 is higher in binding signal: -8.4 lnKA for the first, -8.2 lnKA for the second.

Compared with B13, B14 is higher in binding signal: -8.67 lnKA for the first, -8.19 lnKA for the second.

Compared with B15, B16 is lower in binding signal: -8.4 lnKA for the first, -8.47 lnKA for the second.

B17 was tested, and the binding signal was -7.71 lnKA.

target: d-enCas12a (Acidaminococcus sp., UniProt U2UMQ6 1-1307, E174R;S542R;K548R;D908A;E993A;D1235A); assay: as above; details: protein: recombinant

Compared with B1, B2 is higher in binding signal: -4.66 lnKA for the first, -1.02 lnKA for the second.

Compared with B3, B4 is lower in binding signal: -3.38 lnKA for the first, -5.56 lnKA for the second.

Compared with B5, B6 is lower in binding signal: -5.67 lnKA for the first, -5.78 lnKA for the second.

First: B7
Second: B8
The binding signal of the first is lower: -5.67 lnKA for the first, -5.6 lnKA for the second.

Going from B9 to B10, the binding signal rises from -5.72 lnKA to -1.33 lnKA.

First: B11
Second: B12
The binding signal of the first is lower: -5.65 lnKA for the first, -4 lnKA for the second.

First: B13
Second: B14
The binding signal of the first is higher: -5.25 lnKA for the first, -5.4 lnKA for the second.

Compared with B15, B16 is lower in binding signal: -5.51 lnKA for the first, -5.85 lnKA for the second.

With B17 the binding signal was -3.12 lnKA.

target: d-enCas12a-Ultra (Acidaminococcus sp., UniProt U2UMQ6 1-1307, E174R;S542R;K548R;M537R;F870L;D908A;E993A;D1235A); assay: as above; details: protein: recombinant

First: B1
Second: B2
The binding signal of the first is lower: -2.03 lnKA for the first, -0.362 lnKA for the second.

First: B3
Second: B4
The binding signal of the first is higher: -0.977 lnKA for the first, -3.25 lnKA for the second.

First: B5
Second: B6
The binding signal of the first is higher: -3.27 lnKA for the first, -3.45 lnKA for the second.

Compared with B7, B8 is lower in binding signal: -3.31 lnKA for the first, -3.37 lnKA for the second.

First: B9
Second: B10
The binding signal of the first is lower: -3.42 lnKA for the first, -0.355 lnKA for the second.

Going from B11 to B12, the binding signal rises from -3.4 lnKA to -1.2 lnKA.

Going from B13 to B14, the binding signal falls from -2.74 lnKA to -3.03 lnKA.

Going from B15 to B16, the binding signal falls from -3.07 lnKA to -3.37 lnKA.

Work on B17 yielded a binding signal of -0.852 lnKA.

Source: PMC8222333, “AsCas12a ultra nuclease facilitates the rapid generation of therapeutic cell medicines”
